GLD-1 RNA inh = GLD-1/TGE RNA complex disruptors, primary screen, biochemical, fluorescence polarization; Female germline-specific tumor suppressor gld-1 (Caenorhabditis elegans), Q17339; purified GLD-1 + fluorescein TGE RNA; AID 2280, 2010; inhibition, % at 5.96 µM; 320,000 tested, 0.44% active;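 active = percent inhibition above a per-plate cutoff, the plate mean of test compounds plus 3 SD, cut at about 30% in these data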;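 also: 0% = DMSO wells with GLD-1 and probe and 100% = wells lacking GLD-1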
MCL1 BIM primary = inhibitors of MCL1 binding to BIM-BH3, primary screen, biochemical, fluorescence polarization; Induced myeloid leukemia cell differentiation protein Mcl-1 (Homo sapiens), Q07820; GST-MCL1 / FITC-Bim-BH3 fluorescence polarization; inhibition, % at 10.9 µM; 320,000 tested, 0.68% active; AID 2057, 2009;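 active = inhibition above the mean inhibition of all tested compounds plus 3 SD, set per campaign, cut at about 40% in these data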;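 also: 0% = DMSO wells and 100% = unlabeled Bim-BH3 peptide control; higher means more loss of mP so more displacement of Bim peptide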
Target sequence (Q07820 whole entry, looked up): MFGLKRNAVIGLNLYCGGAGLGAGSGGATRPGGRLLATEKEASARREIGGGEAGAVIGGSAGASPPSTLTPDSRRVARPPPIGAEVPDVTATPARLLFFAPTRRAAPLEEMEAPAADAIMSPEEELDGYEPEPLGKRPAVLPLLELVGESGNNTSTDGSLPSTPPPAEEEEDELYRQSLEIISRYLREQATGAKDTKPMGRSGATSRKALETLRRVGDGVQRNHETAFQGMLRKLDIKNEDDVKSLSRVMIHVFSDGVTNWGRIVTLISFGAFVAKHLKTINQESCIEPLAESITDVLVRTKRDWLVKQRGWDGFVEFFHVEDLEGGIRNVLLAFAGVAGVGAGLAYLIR
MEX-5 binding = MEX-5 zinc finger RNA-binding disruptors – biochemical, C. elegans, fluorescence polarization, MLPCN library, primary screen. 300,000 tested, 0.38% active. activity score (negative = inhibition of binding), % at 10 µM. MEX-5/FITC-TCR2 RNA binding; stronger effect = lower value. Zinc finger protein mex-5 (Caenorhabditis elegans), Q9XUB2;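 active = inhibition past about -25% in most replicates, and total fluorescence under double the plate's negative control median, limit read from the data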;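 also: 0% = DMSO and -100% = 5 µM competing unlabeled TCR2 RNA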
Bcl-xL primary = inhibitors of human Bcl-xL, primary screen, biochemical, fluorescence polarization, HTS; Bcl-2-like protein 1 (Homo sapiens), Q07817; GST-Bcl-xL / FITC-Bim BH3 peptide fluorescence polarization; inhibition, % at 10.9 µM; 320,000 tested, 0.7% active; AID 2129, 2009;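 active = inhibition above the mean of all tested compounds plus 3 SD, cutoff set per campaign, cut at about 30% in these data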;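 also: 0% = DMSO wells and 100% = unlabeled Bim-BH3 peptide competitor; inhibitors lower millipolarization by displacing the labeled peptide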
Target sequence (Q07817 whole entry, looked up): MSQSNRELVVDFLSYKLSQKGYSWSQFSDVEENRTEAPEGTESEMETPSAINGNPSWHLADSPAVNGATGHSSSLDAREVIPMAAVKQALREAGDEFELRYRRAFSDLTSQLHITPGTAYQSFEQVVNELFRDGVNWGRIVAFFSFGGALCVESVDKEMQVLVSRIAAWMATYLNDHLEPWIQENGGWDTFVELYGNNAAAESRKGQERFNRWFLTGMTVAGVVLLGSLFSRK
EBV gp42 block = Epstein-Barr virus gp42 inhibitors, primary screen, biochemical, uHTS, fluorescence polarization; Fluorescence polarization binding assay, mP read-out; 220,000 tested, 0.42% active; inhibition, % (tested at 21.74 µM); AID 1085, 2008; Glycoprotein 42 (Epstein-Barr virus (strain AG876)), Q1HVG2; in the data active = inhibition above about 50%
GLD1 RNA confirm = GLD-1/TGE RNA binding inhibitors, retest, confirmation, biochemical, fluorescence polarization, triplicate; GLD-1/FL-TGE RNA fluorescence polarization; inhibition, % at 5.96 µM; 550 tested, 10% active; shares compounds with GLD-1 RNA inh;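 active = average inhibition across triplicates above the hit cutoff set in the primary screen, cut at about 32% in these data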;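 also: 0% = GLD-1 with RNA probe and DMSO and 100% = wells lacking GLD-1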
* = called active by the depositor; . = no result given. Compounds with a hit are over-represented: about 1.3% of the library has one in this group of screens.

SMILES	GLD-1 RNA inh	MCL1 BIM primary	MEX-5 binding	Bcl-xL primary	EBV gp42 block	GLD1 RNA confirm
COc1ccc(CCN2C(=S)N(C)C(=O)C2CC(=O)Nc2ccc(F)cc2)cc1 (centres undefined)	61.2*	7.3	-3.6	5.0	20.2	-1.6
Cc1ccc(NC(=O)CN(C)C(=O)c2n[nH]c(=O)c3ccccc23)cc1	-4.3	-8.8	-0.8	2.7	1.5	.
O=C(CN1C(=O)COc2ccccc21)Nc1ccccc1F	6.5	6.2	0.2	6.9	.	.
CC(=O)N1CCC2(CC1)C(C#N)=C(N)OC1=C2C(=O)CC(C)(C)C1	2.8	-1.2	-1.9	0.0	10.3	.
COc1ccc2[nH]cc(CCNC(=O)c3ccccc3Cl)c2c1	32.8*	51.6*	-2.2	46.9*	.	5.1
COCCn1c(CN2CCN(c3ccccc3)CC2)nc2c1c(=O)n(C)c(=O)n2C	32.9*	38.0	-0.1	27.8	.	-2.4
CN(CCc1ccccc1)C1CCCN(S(=O)(=O)N(C)C)C1 (centres undefined)	65.1*	9.3	-0.3	-2.1	.	-0.4
CC(C)(C)[C@@H]1COC(=O)[C@H](Cc2ccc(F)cc2)CC/C=C\C[C@@H](CC(=O)NCCO)C(=O)N1	-1.2	.	.	.	.	.
CC(C)(C)c1cc(=O)n(-c2ccccc2)[nH]1	3.5	-0.7	.	3.2	-11.1	.
COC(=O)CP(=O)(c1ccccc1)c1ccccc1	39.5*	37.4	0.4	32.0*	-9.9	-0.8
CC(=O)Nc1ccc(S(=O)(=O)NCc2ccc3c(c2)cc(C)n3C)cc1	44.5*	32.0	-0.5	34.2*	12.1	16.8
CSc1ncccc1C(=O)NC1CC(C)(C)Cc2c1cnn2-c1ccccc1C (centres undefined)	1.9	0.9	0.8	5.9	.	.
O=C(Cn1cnc2c(nnn2-c2ccc(F)cc2)c1=O)N1CCCC1	6.1	-2.1	-3.0	-0.1	-16.6	.
Cc1ccc(C2=Nc3ccccc3NC(C)(c3ccc(C)o3)C2)o1 (centres undefined)	43.6*	35.5	-0.4	40.0*	-3.9	-1.9
COc1ccc([C@@H]2CC=C(C(=O)O)[C@H](c3ccccc3F)N2S(=O)(=O)c2ccc(C)cc2)cc1OC	8.9	0.4	.	3.4	.	.
COc1cccc(/C=N/N2CCN(c3ccccc3OC)CC2)c1	5.5	0.6	-0.8	1.3	10.4	.
C[n+]1cccc2ccc3c(c21)OC(N)=C(C#N)C3c1ccccc1 (centres undefined)	5.7	-15.0	2.0	-10.0	-48.2	.
Cc1ccc(NC(=O)COC(=O)c2ccc(-n3nc(C)cc3C)cc2)c(F)c1	9.3	.	.	.	.	.
O=C(CCc1nnc2ccc(N3CCOCC3)nn12)Nc1ccc(F)cc1F	0.2	-0.9	-0.7	-0.7	.	.
Cc1cc2ccccc2n1CCNC(=O)Cc1ccccc1	16.0	7.6	-1.1	7.2	-9.8	.
COc1ccc(Nc2ccc(N3C(=O)CC(C)C3=O)cc2[N+](=O)[O-])cn1 (centres undefined)	38.4*	42.0*	-12.1	42.2*	12.5	13.2
COCCn1c(=NC(=O)c2ccc(S(=O)(=O)N3CCCc4ccccc43)cc2)sc2cc(S(C)(=O)=O)ccc21	31.8*	1.8	2.2	4.4	-6.5	-7.7
C=CCN(C(=O)c1csnn1)C(C(=O)NCc1ccc(F)cc1)c1ccccc1 (centres undefined)	-3.9	10.0	-0.8	6.1	.	.
C=C(C)CSc1nc2c(c(=O)[nH]c(=O)n2C)n1CCC(C)C	7.6	-5.0	-2.3	3.0	-10.1	.
COc1cccc(N(CC(=O)NCC2CCCO2)C(=O)CNS(=O)(=O)c2ccccc2)c1 (centres undefined)	37.7*	35.6	1.8	41.0*	-6.1	0.8
SMILES	GLD-1 RNA inh	MCL1 BIM primary	MEX-5 binding	Bcl-xL primary	EBV gp42 block	GLD1 RNA confirm
C[C@@H]1CC(=O)[C@H]2CC(CO)=CCC[C@@H]2[C@@]1(C)CC/C(=C/CO)CO	80.0*	-0.2	.	4.2	.	3.0
Cc1ccc(C(=O)NC(=S)NNS(=O)(=O)c2ccc(C)cc2)cc1	6.4	0.8	-1.5	-2.1	-8.2	.
COc1cccc(-c2nnc(NC(=O)C(C)C)o2)c1	37.2*	50.0*	1.2	47.5*	2.5	-0.1
Cc1cc2cc(CNC(=O)C3CCCC3)ccc2n1C	37.3*	27.1	0.8	29.4	-10.2	6.4
COc1ccccc1NC(=O)COC(=O)c1ccccc1C(=O)N1CCN(c2ccccc2)CC1	33.1*	43.7*	-4.8	42.1*	12.6	3.9
CC1C2(C)OCC(C#N)(C(=N)O2)C1(C#N)C#N (centres undefined)	35.5*	37.0	-11.9	32.1*	7.5	6.7
CCOC(=O)C1=C(Cc2ccc(Cl)cc2)C(=O)c2ccccc2C1=O	33.2*	36.9	2.3	24.7	-20.2	4.7
CSc1ccc(C(=O)C2CCCN(C(=O)c3cccnc3SC)C2)cc1 (centres undefined)	-0.1	-3.3	0.4	3.1	-18.8	.
CC1=C(C(N)=O)S(=O)(=O)c2ccccc21	38.1*	20.7	-8.9	20.1	11.6	24.1
O=C1C2CC=C(Cl)CC2C(=O)N1CCN1CCOCC1 (centres undefined)	4.9	-1.4	-0.6	-0.5	1.2	.
CCCS(=O)(=O)c1c(S(=O)(=O)CCC)c2c(N)cccn2c1C(=O)OC	35.4*	12.1	-10.3	21.1	-1.3	-1.4
CC1CCN(c2oc(-c3ccc(F)cc3)nc2C#N)CC1	33.6*	11.1	2.1	2.0	.	-1.0
C=CCNC(=O)/C(C#N)=C/c1c(N2CCN(c3ccc(OC)cc3)CC2)nc2c(C)cccn2c1=O	32.7*	10.1	0.9	5.4	.	-8.2
Cn1c(SCC(=O)Nc2ccc3nc(SCC(=O)NC4CC4)sc3c2)nnc1-c1ccccc1	5.2	1.2	-2.8	3.2	-15.4	.
Cc1c(C(=O)N2CCC3(CC2)CC(=O)c2ccccc2O3)cccc1[N+](=O)[O-]	43.8*	-0.1	0.2	-1.2	.	-3.7
COc1ccc(C([O-])=Nc2ccc[n+](-c3nc4ccccc4nc3NS(=O)(=O)c3ccccc3)c2)cc1	4.5	0.3	.	7.7	6.7	.
O=C(NCSc1ccnc(SCNC(=O)c2ccc(F)cc2)n1)c1ccc(F)cc1	-5.6	13.2	-0.9	10.7	-37.6	.
COc1ccc(NC(=O)c2oc3ccccc3c2NC(=O)C2CCCO2)cc1OC (centres undefined)	70.3*	2.0	0.0	4.4	-1.0	-2.3
Cc1cc2cc(CNC(=O)c3ccc(Br)o3)ccc2n1C	38.3*	36.2	0.7	29.5	15.4	9.5
